Experimental data reported in PubChem BioAssay (EPA / NIEHS).
The source made the active and inactive calls. The calls were made as follows: active = hit-call score of the fitted dose curve at least 0.9, where 1 is the maximum; inactive = score below 0.9.

read-out: Interleukin-8 (IL8), CXCL8 (gene 3576); experiment: BSK_3C_IL8: BioMAP Diversity Plus: 3C Assay for Interleukin-8 (IL8) Biomarker Activity (AID 2283020); details: primary human endothelial cells (HUVEC); actives raise or lower the signal
Description: BSK_3C is a cell-based, multiplexed-readout assay that uses umbilical vein endothelium, a human vascular primary cell, with measurements taken at 24 hours after chemical dosing in a 96-well plate.BSK_3C_IL8 is an assay component measured in the BSK_3C assay. It measures IL-8 antibody related to regulation of gene expression using ELISA technology.Data from the assay component BSK_3C_IL8 was analyzed into 1 assay endpoint. This assay endpoint, BSK_3C_IL8, was analyzed with bidirectional fitting relative to DMSO as the negative control and baseline of activity. Using a type of binding reporter, gain or loss-of-signal activity can be used to understand changes in the signaling as they relate to the gene CXCL8. Furthermore, this assay endpoint can be referred to as a primary readout, because this assay has produced multiple assay endpoints where this one serves a signaling function. To generalize the intended target to other relatable targets, this assay endpoint is annotated to the cytokine intended target family, where the subfamily is interleukins.
The levels of cell surface (or secreted, indicated by the prefix "s") biomarker endpoints were measured by ELISA. Overt cytotoxicity to cells in confluent adherent cultures (all systems other than the BT system) was assessed by measuring total protein levels using sulforhodamine B (SRB) staining in parallel cultures at the time of biomarker measurements, indicated as SRB endpoints. For proliferation assays for adherent cell types, individual cell types are cultured at sub-confluence and relative cell numbers quantified by SRB staining at time points optimized for each system (48 h: 3C and CASM3C systems; 72 h: BT and HDF3CGF systems; 96 h: SAg system). SRB was performed by staining cells with 0.1% SRB after fixation with 10% TCA and reading wells at 560 nm.Viability and proliferation of PBMC (T cells) was quantified by Alamar Blue reduction for the SAg and BT systems. For PBMC viability (referred to as PBMC Cytotoxicity within the assay endpoint names), cells were plated (75,000/well in a 96-well plate) and then chemical samples added for 1 h before addition of activators, SEB and TSST-1 (20 ng/mL final concentration each). Cells were incubated for 90 h. Then, Alamar Blue (20 uL/well) (Invitrogen, Cat DAL1100) was added for 6 h, and the plates were read with a fluorescence microplate reader at 546/580 nm (excitation/emission). For PBMC proliferation, cells were plated and activated as above but incubated for only 16 h prior to addition of Alamar Blue. Plates were read after 6 h.

outcome, inactive:
CCCCOC(=O)c1ccc(O)cc1
O=C(O)c1ccccc1-n1cc(C(=O)O)c(=O)c2cc(Nc3c(F)cc(F)cc3Cl)c(Cl)cc21
Cc1cccc2ccccc12
CCCCOC(=O)CC(CC(=O)OCCCC)(OC(C)=O)C(=O)OCCCC
CCN(Cc1cccc(S(=O)(=O)O)c1)c1ccc(C(=C2C=CC(=[N+](CC)Cc3cccc(S(=O)(=O)O)c3)C=C2)c2ccccc2S(=O)(=O)[O-])cc1
O=C(O)Cc1cc(I)c(Oc2ccc(O)c(I)c2)c(I)c1
CCCCCCCCCC(=O)O
OC12N=C(c3ccccc3)SC1Cc1cc(Cl)ccc12 (stereo not given)
Clc1cc(Cl)c2c(c1)N=C1CCCCCN1C2
Cc1ncc(CO)c(CO)c1O
CCCCCCCCOc1ccc(C(=O)c2ccccc2)c(O)c1
COCC(C)OCC(C)OCC(C)O (stereo not given)
CN1C(=O)CC[C@H]1c1cccnc1
c1ccc2ccccc2c1
Cc1cn([C@H]2C[C@H](N=[N+]=[N-])[C@@H](CO)O2)c(=O)[nH]c1=O
Cc1ccc2oc(CN(Cc3ccccc3)C(=O)Nc3c(F)cc(F)cc3F)c(-c3ccc(Cl)cc3)c2c1
c1ccc(C[n+]2cccc3ccccc32)cc1
CCCCCCCCN(C)CCCCCCCC
O=C1CCC(C2CCCCC2)CC1
CC[C@@H]1C[C@H](N(Cc2cc(C(F)(F)F)cc(C(F)(F)F)c2)C(C)=O)c2cc(C(F)(F)F)ccc2N1C(=O)OC(C)C
c1ccc2n[nH]nc2c1
C[C@]12CC[C@@H]3c4ccc(O)cc4CC[C@H]3[C@@H]1CCC2=O
CC(C)(O)c1ccc(CNC(=O)c2cccnc2Oc2ccc3nonc3c2)cc1
O=C1c2ccccc2C(=O)N1CCc1noc(-c2ccc(CN3CCCCCC3)s2)n1
CC1(C)NC(=O)N(c2ccc([N+](=O)[O-])c(C(F)(F)F)c2)C1=O
CCCCCc1ccc(N)cc1
O=C=NCCCCCCN=C=O

AC50, active:
CC(C)(C)c1csc(-c2cc3cc(OCc4ccccc4CC(=O)O)ccc3o2)n1 18.4 µM
CN(C[C@@H](CC[N+]12CCC(C3CCCCC3)(CC1)CC2)c1ccc(Cl)c(Cl)c1)C(=O)c1cc(C(F)(F)F)cc(C(F)(F)F)c1 24.3 µM
CC(C)(C)c1cc(/C=C2\SC(N)=NC2=O)cc(C(C)(C)C)c1O 30.1 µM
O=c1[nH]sc2ccccc12 14.4 µM
NC(=O)c1nc(-c2cccc(-c3cc(F)ccc3OCC(F)(F)C(F)(F)F)c2)n[nH]1 34.4 µM
CCN(Cc1cccnc1)C(=O)c1cccc(Cl)c1[C@]1(C)C(=O)N(Cc2ccc(OC)cc2OC)c2ccc(Cl)cc21 5.8 µM
CCCCCCCCOC(=O)c1cc(O)c(O)c(O)c1 30.8 µM
CN(C)c1ccc(C(=C2C=CC(=[N+](C)C)C=C2)c2ccc(N(C)C)cc2)cc1 5.53 µM
CCN(CC)C(=O)c1cc(S(=O)(=O)Cc2ccccc2)c(N2CCC(c3ccccc3)CC2)cc1N(CC)CCN(C)C 13.8 µM
COc1ccc2cc(S(=O)(=O)N[C@H](CC(=O)N[C@H](Cc3ccc(CN4[C@H](C)CCC[C@@H]4C)cc3)C(=O)N(C)C(C)C)c3ccc4c(c3)OCO4)ccc2c1 16.3 µM
CCCCCCCC[Si](OCC)(OCC)OCC 30 µM
Cc1cc2c(cc1C(F)(F)F)N(C(=O)Nc1ccc(Oc3cccnc3C)nc1)CC2 0.889 µM
Cc1cc(F)ccc1-c1cc(N2CC[C@@H](O)[C@H]2CO)ncc1N(C)C(=O)C(C)(C)c1cc(C(F)(F)F)cc(C(F)(F)F)c1 9.76 µM
